Test results from ChEMBL document CHEMBL1961873, “Compounds: GSK PKIS; Assays: Nanosyn kinase panel” (2012).

Assays:
[1] = target: T1, Ephrin type-B receptor 2 (Homo sapiens) (UniProt P29323); details: at 1 µM
T1 sequence (whole entry): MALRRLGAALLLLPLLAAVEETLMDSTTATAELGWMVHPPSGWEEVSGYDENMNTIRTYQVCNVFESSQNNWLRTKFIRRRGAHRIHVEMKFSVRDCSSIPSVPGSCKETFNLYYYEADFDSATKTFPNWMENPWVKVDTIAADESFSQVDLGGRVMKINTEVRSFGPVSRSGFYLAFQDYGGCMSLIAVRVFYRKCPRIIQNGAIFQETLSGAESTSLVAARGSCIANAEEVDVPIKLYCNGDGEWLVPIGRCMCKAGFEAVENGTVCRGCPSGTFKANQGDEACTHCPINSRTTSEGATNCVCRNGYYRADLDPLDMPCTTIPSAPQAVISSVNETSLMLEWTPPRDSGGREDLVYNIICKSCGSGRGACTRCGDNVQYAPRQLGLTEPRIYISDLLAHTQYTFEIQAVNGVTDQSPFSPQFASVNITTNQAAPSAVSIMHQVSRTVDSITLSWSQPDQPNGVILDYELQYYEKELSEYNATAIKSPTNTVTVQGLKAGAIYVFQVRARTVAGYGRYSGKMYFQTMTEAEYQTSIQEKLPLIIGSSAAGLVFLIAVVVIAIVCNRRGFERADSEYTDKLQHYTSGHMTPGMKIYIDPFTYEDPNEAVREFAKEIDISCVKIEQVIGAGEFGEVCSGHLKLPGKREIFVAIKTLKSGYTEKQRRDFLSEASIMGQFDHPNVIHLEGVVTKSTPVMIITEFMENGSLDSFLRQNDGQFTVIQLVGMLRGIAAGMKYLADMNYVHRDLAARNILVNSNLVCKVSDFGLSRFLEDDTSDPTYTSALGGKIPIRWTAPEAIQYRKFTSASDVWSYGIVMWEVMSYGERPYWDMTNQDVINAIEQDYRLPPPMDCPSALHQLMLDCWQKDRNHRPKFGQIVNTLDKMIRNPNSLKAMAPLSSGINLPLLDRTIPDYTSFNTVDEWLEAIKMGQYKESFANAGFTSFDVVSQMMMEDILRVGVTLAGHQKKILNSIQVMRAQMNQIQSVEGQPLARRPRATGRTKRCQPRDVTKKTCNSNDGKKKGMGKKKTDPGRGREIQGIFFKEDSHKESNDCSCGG

[2] = target: T2, Ephrin type-B receptor 3 (Homo sapiens) (UniProt P54753); details: at 0.1 µM
T2 sequence (whole entry): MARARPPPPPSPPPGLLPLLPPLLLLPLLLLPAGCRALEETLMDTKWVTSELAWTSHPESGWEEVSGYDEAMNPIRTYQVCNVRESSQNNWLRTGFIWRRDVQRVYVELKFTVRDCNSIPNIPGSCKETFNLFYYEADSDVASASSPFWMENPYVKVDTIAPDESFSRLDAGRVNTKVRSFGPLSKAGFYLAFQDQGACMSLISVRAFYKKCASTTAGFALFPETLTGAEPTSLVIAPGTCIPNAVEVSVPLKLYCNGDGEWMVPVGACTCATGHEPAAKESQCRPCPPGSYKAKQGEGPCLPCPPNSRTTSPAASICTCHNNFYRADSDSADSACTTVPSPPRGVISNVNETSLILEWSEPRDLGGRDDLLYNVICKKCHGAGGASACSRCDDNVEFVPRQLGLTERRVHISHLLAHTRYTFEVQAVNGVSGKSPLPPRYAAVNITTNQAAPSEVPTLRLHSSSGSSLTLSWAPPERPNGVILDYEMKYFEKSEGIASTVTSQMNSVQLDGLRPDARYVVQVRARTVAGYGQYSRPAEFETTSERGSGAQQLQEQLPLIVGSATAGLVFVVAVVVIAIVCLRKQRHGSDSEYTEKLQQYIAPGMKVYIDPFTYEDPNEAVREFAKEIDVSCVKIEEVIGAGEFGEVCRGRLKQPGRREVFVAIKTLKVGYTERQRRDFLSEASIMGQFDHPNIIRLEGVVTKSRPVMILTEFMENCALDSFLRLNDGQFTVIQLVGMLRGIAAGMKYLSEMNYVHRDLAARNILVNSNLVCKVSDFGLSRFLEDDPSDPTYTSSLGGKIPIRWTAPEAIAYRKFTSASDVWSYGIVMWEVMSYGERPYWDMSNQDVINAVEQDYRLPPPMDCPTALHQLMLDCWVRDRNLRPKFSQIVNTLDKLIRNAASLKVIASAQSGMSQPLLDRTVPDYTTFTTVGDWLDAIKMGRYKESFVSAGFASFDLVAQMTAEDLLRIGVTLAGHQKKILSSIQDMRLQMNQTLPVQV

[3] = target: T2, Ephrin type-B receptor 3 (Homo sapiens); details: at 1 µM
[4] = target: T3, Ephrin type-B receptor 4 (Homo sapiens) (UniProt P54760); details: at 0.1 µM
T3 sequence (whole entry): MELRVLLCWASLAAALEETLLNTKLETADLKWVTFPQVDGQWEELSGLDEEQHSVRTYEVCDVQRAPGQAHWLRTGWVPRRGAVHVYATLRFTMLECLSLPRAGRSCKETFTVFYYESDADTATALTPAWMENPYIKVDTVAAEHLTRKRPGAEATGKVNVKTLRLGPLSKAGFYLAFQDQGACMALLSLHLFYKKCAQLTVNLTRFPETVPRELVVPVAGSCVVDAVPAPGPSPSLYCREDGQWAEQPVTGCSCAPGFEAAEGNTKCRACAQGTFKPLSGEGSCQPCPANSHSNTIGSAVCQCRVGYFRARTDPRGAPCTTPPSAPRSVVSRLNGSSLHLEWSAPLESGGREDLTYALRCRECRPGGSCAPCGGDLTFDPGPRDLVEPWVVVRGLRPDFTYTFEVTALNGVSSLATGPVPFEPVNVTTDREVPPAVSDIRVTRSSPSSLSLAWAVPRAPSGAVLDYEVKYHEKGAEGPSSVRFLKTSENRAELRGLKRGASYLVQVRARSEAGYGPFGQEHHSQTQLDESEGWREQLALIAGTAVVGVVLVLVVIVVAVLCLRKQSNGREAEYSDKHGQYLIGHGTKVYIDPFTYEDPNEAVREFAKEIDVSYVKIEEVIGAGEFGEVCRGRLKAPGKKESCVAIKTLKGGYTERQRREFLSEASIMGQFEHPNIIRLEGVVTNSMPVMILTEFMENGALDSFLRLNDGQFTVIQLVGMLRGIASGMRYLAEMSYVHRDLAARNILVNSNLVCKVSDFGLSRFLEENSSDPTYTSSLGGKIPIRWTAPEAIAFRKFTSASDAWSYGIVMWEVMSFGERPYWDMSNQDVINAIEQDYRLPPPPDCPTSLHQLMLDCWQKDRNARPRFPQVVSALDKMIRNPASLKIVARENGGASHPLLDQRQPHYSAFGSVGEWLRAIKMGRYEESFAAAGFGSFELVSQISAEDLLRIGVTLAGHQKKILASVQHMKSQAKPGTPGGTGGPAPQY

[5] = target: T3, Ephrin type-B receptor 4 (Homo sapiens); details: at 1 µM
[6] = target: Receptor tyrosine-protein kinase erbB-2 (Homo sapiens) (UniProt P04626); details: at 0.1 µM
[7] = target: Receptor tyrosine-protein kinase erbB-2 (Homo sapiens) (UniProt P04626); details: at 1 µM
[8] = target: Receptor tyrosine-protein kinase erbB-4 (Homo sapiens) (UniProt Q15303); details: at 0.1 µM
[9] = target: Receptor tyrosine-protein kinase erbB-4 (Homo sapiens) (UniProt Q15303); details: at 1 µM
[10] = target: Tyrosine-protein kinase Fer (Homo sapiens) (UniProt P16591); details: at 0.1 µM
[11] = target: Tyrosine-protein kinase Fer (Homo sapiens) (UniProt P16591); details: at 1 µM
[12] = target: Tyrosine-protein kinase Fes/Fps (Homo sapiens) (UniProt P07332); details: at 0.1 µM
[13] = target: Tyrosine-protein kinase Fes/Fps (Homo sapiens) (UniProt P07332); details: at 1 µM
[14] = target: Fibroblast growth factor receptor 1 (Homo sapiens) (UniProt P11362); details: at 0.1 µM
[15] = target: Fibroblast growth factor receptor 1 (Homo sapiens) (UniProt P11362); details: at 1 µM
[16] = target: Fibroblast growth factor receptor 2 (Homo sapiens) (UniProt P21802); details: at 0.1 µM
[17] = target: Fibroblast growth factor receptor 2 (Homo sapiens) (UniProt P21802); details: at 1 µM
[18] = target: Fibroblast growth factor receptor 3 (Homo sapiens) (UniProt P22607); details: at 0.1 µM
[19] = target: Fibroblast growth factor receptor 3 (Homo sapiens) (UniProt P22607); details: at 1 µM
[20] = target: Fibroblast growth factor receptor 4 (Homo sapiens) (UniProt P22455); details: at 0.1 µM;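 further: values are mean percent inhibition of FGFR4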
Chain of Fibroblast growth factor receptor 4 (Homo sapiens) (P22455 22-802 limits assumed): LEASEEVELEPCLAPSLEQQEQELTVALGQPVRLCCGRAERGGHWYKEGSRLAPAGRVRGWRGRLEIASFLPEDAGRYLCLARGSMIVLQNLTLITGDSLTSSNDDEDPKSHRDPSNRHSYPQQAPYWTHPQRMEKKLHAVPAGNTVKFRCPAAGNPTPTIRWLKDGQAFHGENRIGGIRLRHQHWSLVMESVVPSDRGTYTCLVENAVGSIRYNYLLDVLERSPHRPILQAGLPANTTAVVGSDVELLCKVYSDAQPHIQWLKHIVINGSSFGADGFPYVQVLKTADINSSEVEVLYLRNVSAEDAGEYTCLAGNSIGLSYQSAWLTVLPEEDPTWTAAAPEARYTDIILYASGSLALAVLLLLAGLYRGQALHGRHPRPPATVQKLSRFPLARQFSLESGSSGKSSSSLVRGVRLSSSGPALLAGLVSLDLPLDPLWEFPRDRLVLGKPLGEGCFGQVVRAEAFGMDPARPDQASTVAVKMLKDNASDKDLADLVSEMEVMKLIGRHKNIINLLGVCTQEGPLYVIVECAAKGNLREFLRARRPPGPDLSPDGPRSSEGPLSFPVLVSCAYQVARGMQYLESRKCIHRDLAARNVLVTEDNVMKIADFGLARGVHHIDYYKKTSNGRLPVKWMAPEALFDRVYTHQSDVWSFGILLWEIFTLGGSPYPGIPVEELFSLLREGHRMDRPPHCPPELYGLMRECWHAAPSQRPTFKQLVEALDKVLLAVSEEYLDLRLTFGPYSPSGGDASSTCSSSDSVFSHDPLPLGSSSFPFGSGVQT

Chain of Tyrosine-protein kinase Fes/Fps (Homo sapiens) (P07332 whole entry): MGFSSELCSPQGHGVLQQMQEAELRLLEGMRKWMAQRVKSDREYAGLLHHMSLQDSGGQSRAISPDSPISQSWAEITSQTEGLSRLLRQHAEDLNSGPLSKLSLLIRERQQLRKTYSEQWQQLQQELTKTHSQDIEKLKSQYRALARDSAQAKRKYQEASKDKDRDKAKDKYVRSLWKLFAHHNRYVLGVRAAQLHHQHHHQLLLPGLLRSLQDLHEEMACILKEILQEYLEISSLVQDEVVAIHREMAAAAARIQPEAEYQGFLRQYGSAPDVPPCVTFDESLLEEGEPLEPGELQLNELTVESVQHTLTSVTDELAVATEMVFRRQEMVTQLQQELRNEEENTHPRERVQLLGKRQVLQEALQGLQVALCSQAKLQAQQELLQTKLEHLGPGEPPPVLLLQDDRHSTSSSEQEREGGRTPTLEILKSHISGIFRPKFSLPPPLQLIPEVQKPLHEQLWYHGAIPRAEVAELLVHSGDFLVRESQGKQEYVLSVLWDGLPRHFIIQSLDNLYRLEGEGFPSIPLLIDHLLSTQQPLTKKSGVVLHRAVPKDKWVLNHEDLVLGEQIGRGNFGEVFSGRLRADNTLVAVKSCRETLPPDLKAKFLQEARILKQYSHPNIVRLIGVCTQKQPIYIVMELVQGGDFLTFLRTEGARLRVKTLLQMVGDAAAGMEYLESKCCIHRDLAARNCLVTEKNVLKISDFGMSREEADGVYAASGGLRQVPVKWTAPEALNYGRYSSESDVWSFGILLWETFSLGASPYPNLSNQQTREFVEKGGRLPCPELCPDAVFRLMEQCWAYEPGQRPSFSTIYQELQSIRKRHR
Chain of Fibroblast growth factor receptor 1 (Homo sapiens) (P11362 22-822 limits assumed): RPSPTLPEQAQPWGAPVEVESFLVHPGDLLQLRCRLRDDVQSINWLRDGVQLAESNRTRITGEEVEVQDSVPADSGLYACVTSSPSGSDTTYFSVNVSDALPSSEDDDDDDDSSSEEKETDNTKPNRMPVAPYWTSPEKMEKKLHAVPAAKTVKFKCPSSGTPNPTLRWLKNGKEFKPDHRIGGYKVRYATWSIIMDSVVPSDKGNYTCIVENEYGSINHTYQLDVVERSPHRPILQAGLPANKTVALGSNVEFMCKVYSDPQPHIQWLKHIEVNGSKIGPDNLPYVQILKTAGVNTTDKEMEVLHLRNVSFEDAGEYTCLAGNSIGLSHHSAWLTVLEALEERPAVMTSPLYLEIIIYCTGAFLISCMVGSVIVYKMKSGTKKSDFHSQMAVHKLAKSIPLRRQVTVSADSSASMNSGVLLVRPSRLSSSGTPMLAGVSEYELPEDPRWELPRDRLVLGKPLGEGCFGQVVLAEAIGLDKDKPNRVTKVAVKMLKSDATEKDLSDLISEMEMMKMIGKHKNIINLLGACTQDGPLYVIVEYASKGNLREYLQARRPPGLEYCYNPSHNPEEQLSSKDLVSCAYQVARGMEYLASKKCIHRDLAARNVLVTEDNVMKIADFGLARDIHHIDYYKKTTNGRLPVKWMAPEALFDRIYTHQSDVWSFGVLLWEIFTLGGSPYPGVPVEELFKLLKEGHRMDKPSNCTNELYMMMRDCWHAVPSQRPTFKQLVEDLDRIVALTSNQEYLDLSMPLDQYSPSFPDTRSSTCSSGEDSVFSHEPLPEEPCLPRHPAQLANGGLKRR
Chain of Receptor tyrosine-protein kinase erbB-2 (Homo sapiens) (P04626 whole entry): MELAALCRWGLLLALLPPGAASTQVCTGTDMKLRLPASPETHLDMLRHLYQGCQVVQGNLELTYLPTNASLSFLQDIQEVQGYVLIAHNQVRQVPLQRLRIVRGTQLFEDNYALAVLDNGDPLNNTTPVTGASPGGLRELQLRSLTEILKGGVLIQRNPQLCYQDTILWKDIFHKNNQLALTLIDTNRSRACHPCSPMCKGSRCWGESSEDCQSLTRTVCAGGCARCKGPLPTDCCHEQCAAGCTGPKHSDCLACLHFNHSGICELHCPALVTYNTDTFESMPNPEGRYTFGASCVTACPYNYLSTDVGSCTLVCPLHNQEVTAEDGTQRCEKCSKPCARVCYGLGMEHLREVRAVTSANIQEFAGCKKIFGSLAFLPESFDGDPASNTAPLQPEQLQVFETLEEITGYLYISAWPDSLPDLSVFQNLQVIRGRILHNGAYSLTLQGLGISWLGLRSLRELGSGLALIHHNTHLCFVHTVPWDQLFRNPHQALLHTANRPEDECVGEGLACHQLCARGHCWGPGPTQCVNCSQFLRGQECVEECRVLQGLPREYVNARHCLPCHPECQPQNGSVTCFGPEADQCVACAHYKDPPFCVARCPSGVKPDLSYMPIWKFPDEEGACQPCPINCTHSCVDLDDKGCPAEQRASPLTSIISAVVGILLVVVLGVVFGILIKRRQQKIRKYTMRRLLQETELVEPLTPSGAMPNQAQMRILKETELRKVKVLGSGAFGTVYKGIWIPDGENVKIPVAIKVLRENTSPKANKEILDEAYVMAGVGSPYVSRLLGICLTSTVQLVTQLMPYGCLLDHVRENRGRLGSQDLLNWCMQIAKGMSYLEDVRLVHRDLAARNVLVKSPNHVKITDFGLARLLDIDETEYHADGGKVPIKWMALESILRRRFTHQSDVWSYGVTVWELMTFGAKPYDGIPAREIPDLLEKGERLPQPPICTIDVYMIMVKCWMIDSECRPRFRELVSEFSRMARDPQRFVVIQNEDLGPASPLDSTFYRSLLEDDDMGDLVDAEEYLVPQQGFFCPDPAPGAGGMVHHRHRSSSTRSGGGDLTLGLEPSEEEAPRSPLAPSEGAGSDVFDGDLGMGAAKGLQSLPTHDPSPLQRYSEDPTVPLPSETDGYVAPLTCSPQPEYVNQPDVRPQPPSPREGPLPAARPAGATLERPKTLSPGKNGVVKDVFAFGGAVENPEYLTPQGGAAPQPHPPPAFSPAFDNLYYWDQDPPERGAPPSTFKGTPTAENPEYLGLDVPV
Chain of Receptor tyrosine-protein kinase erbB-4 (Homo sapiens) (Q15303 whole entry): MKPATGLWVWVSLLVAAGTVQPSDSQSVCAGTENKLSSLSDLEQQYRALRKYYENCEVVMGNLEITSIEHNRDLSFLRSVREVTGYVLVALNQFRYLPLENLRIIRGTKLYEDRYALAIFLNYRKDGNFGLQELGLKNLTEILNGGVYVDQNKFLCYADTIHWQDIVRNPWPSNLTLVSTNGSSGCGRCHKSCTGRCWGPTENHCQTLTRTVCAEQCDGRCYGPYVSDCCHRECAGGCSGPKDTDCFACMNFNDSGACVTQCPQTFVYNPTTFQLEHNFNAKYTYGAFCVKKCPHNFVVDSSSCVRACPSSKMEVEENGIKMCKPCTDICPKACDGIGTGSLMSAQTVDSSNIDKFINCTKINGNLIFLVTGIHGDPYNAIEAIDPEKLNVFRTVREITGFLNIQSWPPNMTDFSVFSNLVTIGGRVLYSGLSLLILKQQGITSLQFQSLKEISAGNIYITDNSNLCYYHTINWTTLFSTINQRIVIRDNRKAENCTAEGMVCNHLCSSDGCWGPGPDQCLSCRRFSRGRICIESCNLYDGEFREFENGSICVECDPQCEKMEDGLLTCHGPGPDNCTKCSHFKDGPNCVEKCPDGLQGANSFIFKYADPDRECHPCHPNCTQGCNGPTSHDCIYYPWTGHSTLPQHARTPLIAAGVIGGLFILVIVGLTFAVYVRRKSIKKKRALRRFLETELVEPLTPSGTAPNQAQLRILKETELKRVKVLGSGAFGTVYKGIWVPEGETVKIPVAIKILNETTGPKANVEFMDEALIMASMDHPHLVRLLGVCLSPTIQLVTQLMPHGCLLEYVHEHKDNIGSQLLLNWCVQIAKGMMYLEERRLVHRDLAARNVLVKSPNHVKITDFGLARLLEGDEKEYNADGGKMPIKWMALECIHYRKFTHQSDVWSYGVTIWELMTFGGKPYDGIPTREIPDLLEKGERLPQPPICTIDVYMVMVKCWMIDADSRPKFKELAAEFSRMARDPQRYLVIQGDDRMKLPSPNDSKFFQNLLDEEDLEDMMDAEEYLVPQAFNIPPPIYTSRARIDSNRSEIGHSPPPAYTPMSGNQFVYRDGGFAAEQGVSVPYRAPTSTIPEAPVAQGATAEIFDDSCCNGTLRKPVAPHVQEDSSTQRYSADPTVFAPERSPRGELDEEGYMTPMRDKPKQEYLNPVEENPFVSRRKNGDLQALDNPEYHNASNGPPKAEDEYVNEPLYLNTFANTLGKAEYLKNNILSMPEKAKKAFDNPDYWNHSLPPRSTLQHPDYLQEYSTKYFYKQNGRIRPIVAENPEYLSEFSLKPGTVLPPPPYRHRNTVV

SMILES	inhibition [1] [%]	inhibition [2] [%]	inhibition [3] [%]	inhibition [4] [%]	inhibition [5] [%]	inhibition [6] [%]	inhibition [7] [%]	inhibition [8] [%]	inhibition [9] [%]	inhibition [10] [%]	inhibition [11] [%]	inhibition [12] [%]	inhibition [13] [%]	inhibition [14] [%]	inhibition [15] [%]	inhibition [16] [%]	inhibition [17] [%]	inhibition [18] [%]	inhibition [19] [%]	inhibition [20] [%]
Fc1ccc(-c2nn3ccccc3c2-c2ccncc2)cc1	17.7	4.48	8.05	1.73	4.73	1.52	2.31	10.8	27.2	1.5	0.75	0.57	0.96	3.29	0.56	-0.01	6.38	5.68	2.66	0.84
N#Cc1c(NC(=O)CN2CCOCC2)sc2c1CCCC2	12.9	4.21	4.07	2.41	0.41	2.23	4.83	7	5.12	8.53	9.05	3.37	6.23	4.57	3.5	3.03	7.88	3.63	6.45	-0.36
CN(C)CCOc1ccc(-c2nc(-c3ccncc3)c(-c3ccc4c(c3)CC/C4=N\O)[nH]2)cc1	11.7	3.83	3.2	1.85	2.33	2.46	2.61	10	15	1.86	5.81	2.16	2.53	6.05	2.14	4.67	4.48	5.89	4.69	0.23
c1ccc(-c2nc3n(c2-c2ccc4c(c2)OCO4)CCC3)nc1	3.77	4.03	-0.67	0.53	1.11	1.28	-0.6	3.67	1.72	2.91	1.9	0.9	-0.41	0.69	2.51	-0.68	1.92	4.46	1.25	-1.29
CCOc1ccc2c(-c3ccnc(Nc4cccc(C(F)(F)F)c4)n3)cnn2n1	9.64	3.96	2.33	1.01	2.81	4.13	2.54	7.09	6.85	1.8	7.63	2.3	2.59	2.54	7.08	3.04	7.12	2.18	5.74	-0.43
CCn1c(-c2nonc2N)nc2cnc(Oc3cccc(NC(=O)c4ccc(N(C)C)cc4)c3)cc21	7.72	4.18	3.26	0.67	0.71	1.13	-0.18	8.23	9.63	1.16	2.5	0.77	1.31	3.11	0.12	-0.14	3.9	2.5	3.54	1.51
